PubChem BioAssay AID1159580 (chemical genetic matrix, 2015)
Screen size: about 5,500 compounds; about 2,000 (36%) were called active. Not shown: some 18% with an inconclusive outcome. Rule as the data show it: active = normalized growth mostly below about 0.91 (no sharp cut-off); inconclusive = no clear call, values can overlap the other calls; inactive = mostly above about 0.92. This is one part of the list.

Assay: chemical genetic growth profiling, strain panel (AID 1159580);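 also: tested at 20 µM; growth read once vehicle control cultures reached saturation at 30 °C; 1 = growth at the plate median or of vehicle wells; lower values mean less growth of the strain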
Settings: S. cerevisiae deletion strains, growth OD

Measured: normalized growth

CC1c2cccc(O)c2C(O)=C2C(=O)C3(O)C(O)=C(C(N)=O)C(=O)C(N(C)C)C3C(O)C21 (centres undefined)
active: locus YGR229C, strain SMI1, stronger effect = lower value 0.835
inactive: locus YAL040C, strain CLN3, stronger effect = lower value 0.944 | locus YCL061C, strain MRC1 (second series), stronger effect = lower value 0.966 | locus YDR150W, strain NUM1, stronger effect = lower value 0.983 | locus YDR363W, strain ESC2, stronger effect = lower value 0.936 | locus YER002W, strain NOP16, stronger effect = lower value 0.989 | locus YJR075W, strain HOC1, stronger effect = lower value 0.971 | locus YMR263W, strain SAP30, stronger effect = lower value 0.986 | locus YNL153C, strain GIM3, stronger effect = lower value 0.891 | locus YNL175C, strain NOP13, stronger effect = lower value 0.993 | locus YNL197C, strain WHI3, stronger effect = lower value 1.02 | locus YNL224C, strain SQS1, stronger effect = lower value 0.989 | locus YOR083W, strain WHI5 (second series), stronger effect = lower value 0.977 | locus YPL241C, strain CIN2, stronger effect = lower value 0.974
